# Measurements taken from PubChem BioAssay (NCATS).
# Results filed as inconclusive are left out. The source made the active and inactive calls. Calls come from the whole dose curve; as a rule, active = well fitted inhibition curve with a large enough effect; inconclusive = small, poorly fitted or top-dose-only effect; inactive = no such curve, though single readings can be large or run the other way. Where a SMILES comes first, the peptide text is derived from it. [ ]: non-standard residue; d: D form. 2Abz = Nc1ccccc1C(=O)O
# System: Zika virus NS2B-NS3 protease (linked construct)
# Assay: Primary screen NINDS Rhodamine qHTS for Zika virus inhibitors (AID 1347160); note: nearly all actives have a fitted effect of over 55% in size
# Conditions: purified NS2B-NS3 protease, Rhodamine110 substrate fluorescence; series mostly up to 57.1 µM; activity change, negative = inhibition: at the top concentration
# Excerpt: Avindra Nath, Ph.D., National Institute of Neurological Disorders and Stroke (NINDS), Bethesda, MD
# Radhakrishnan Padmanabhan, Ph.D., Georgetown University (GU), Washington D.C.
# Zika Virus causes congenital defects, including microcephaly and is associated with Guillain-Barre syndrome, eningoencephalitis and myelitis in infected adult. […] Using a target-based approach, we hope to establish a screening paradigm to uncover novel, cell-active NS2B-NS3 protease (Zika Virus) specific inhibitors from NCATS' collection of small molecules using qHTS.
# Four assay panel was created to identify potential Zika Virus inhibitors. Namely, (1) GU unlinked NS2B-NS3 AMC tagged protease qHTS, (2) GU unlinked NS2B-NS3 Rhodamine tagged protease qHTS, (3) NINDS linked NS2B-NS3 AMC tagged protease qHTS, (4) NINDS linked NS2B-NS3 Rhodamine tagged protease qHTS. Active compounds were re-acquired and re-screened to confirm inhibition. Inhibitors were further screened against various confirmatory and counterscreens in dose response format.
# Early Translation Branch (ETB)
# National Center for Advancing Translational Sciences (NCATS), Rockville, MD
# National Institute of Health (NIH), Bethesda, Maryland
# For the linked assay, Nath lab (NINDS) provided the purified linked NS2B-NS3 protease which is consists of hydrophilic domain of NS2B linked to the NS3 protease domain by a flexible (-[…]-) linker. Control compound aprotinin is obtained from Thermo Scientific (#78432; Waltham, Massachusetts). Rhodamine110 substrate ([N-Cbz]-Nle-Lys-Arg-Arg-Rhod110-Arg-Arg-Lys-Nle-[N-Cbz]) was purchased from either Genscript or Bachem.
# 1536-well Protease (Rhodamine110 Substrate) Assay:
# Briefly, 3 microL of enzyme (25 nM final concentration), in assay buffer (10 mM Tris-HCl pH 8.0 with 0.01% Tween 20) were dispensed into a 1,536-well solid-bottom black plate (Greiner Bio One, Monroe, NC). Twenty-three nL of compounds (final concentration range 7.28 nM to 114 microM) or control Aprotinin (final concentration range 3.47 nM to 114 microM) were transferred via Wako Pin-tool (Wako Automation, Richmond, VA). Samples were incubated (room temperature, protected from light) for 15 minutes followed by a 1 microL Rhodamine110 substrate addition (1.5 microM final concentration). Plates were then immediately read on a ViewLux High-throughput CCD imager (PerkinElmer, Waltham, MA) equipped with FITC fluorescence optics (480(20) nm excitation, 540(25) nm emission), then incubated (room temperature, protected from light) for 15 minutes (~15% conversion). The change in fluorescence intensity over the 15-minute reaction period was normalized against no-inhibitor and no-enzyme controls and the resulting percent inhibition data were fitted to a 4-parameter Hill equation. Aprotinin was used as intraplate control.
# % is set by controls: 0 for no effect and ±100 for the full control effect; potency is the fitted concentration of half-maximal effect.
SMILES,"activity change, negative = inhibition",Potency,outcome
CCC(C)C1NC(=O)C2CCCN2C(=O)C(C(C)C)NC(=O)c2ccccc2NC(=O)C(Cc2ccc(O)cc2)NC(=O)C(C)NC(=O)C(C(C)O)NC1=O (stereo not given) (cyclo([2Abz]VPITAY); configuration not given here),1.7% [at 15.1 µM] (inactive),–,–
CC(CO[C@@H]1O[C@H](COC(=O)/C=C/c2ccc(O)c(O)c2)[C@@H](O)[C@H](O)[C@H]1O)C1(O)COC(=O)C1 (stereo not given in full),-6.65% [at 33.1 µM] (inactive),–,–
COc1cc(C(C)=O)ccc1O[C@@H]1O[C@H](CO[C@@H]2O[C@@H](C)[C@H](O)[C@@H](O)[C@H]2O)[C@@H](O)[C@H](O)[C@H]1O,2.77% [at 33.1 µM] (inactive),–,–
CC(C)C(=O)c1cn(CC(=O)COc2ccc(Oc3ccccc3)cc2)c2ccc(C(=O)O)cc12,–,8.91 µM (active),–
COc1cc(O[C@@H]2O[C@H](CO)[C@@H](O)[C@H](O)[C@H]2O)c(CCC(=O)OC[C@H]2O[C@@H](Oc3cc(OC)c(C4OC(=O)C(C)(O)C4O)cc3CCC(=O)O)[C@H](O)[C@@H](O)[C@@H]2O)cc1C1OC(=O)C(C)(O)C1O (stereo not given in full),41.8% [at 15.1 µM] (inactive),–,–
COC(=O)[C@@H]1C2CC3c4[nH]c5ccccc5c4CCN3CC2CC[C@@H]1O (stereo not given in full),24.5% (inactive),–,–
CCC(C)(O)C(O)C(=O)OCc1ccc(O[C@@H]2O[C@H](CO)[C@@H](O)[C@H](O)[C@H]2O)cc1 (stereo not given in full),18.3% [at 33.1 µM] (inactive),–,–
CCCCNC(=O)[C@@H]1Cc2ccccc2N1C(=O)[C@@H](N)CC,74.7% (inactive),–,–
COc1ccc(C(=O)O[C@H]2CC(C)=CC[C@@]3(C)[C@@H](OC(C)=O)C[C@@](O)(C(C)C)[C@H]23)cc1,-21.4% [at 33.1 µM] (inactive),–,–
C=CC1(C)CC(O)C2(CCC3C(C)(C(=O)O)CCCC3(C)C2=O)C1 (stereo not given),–,–,inactive [at 33.1 µM]
CC1C/C=C/C=C\CCCCC(O)C/C=C/C(=O)O1 (stereo not given),-24.9% (inactive),–,–
COc1cc(/C=C/C(=O)OC2CC(OC(C)=O)C(OC(C)=O)C3C2CCC2C(=O)OC(c4ccoc4)CC23C)ccc1O[C@@H]1O[C@H](CO)[C@@H](O)[C@H](O)[C@H]1O (stereo not given in full),–,–,inactive [at 15.1 µM]
CC(C)C1=CCC(C)(O)C(OC2OC(CO)C(O)C(O)C2O)C1 (stereo not given),–,10 µM (active),–
CC(=O)OC1C(O)CC(O[C@@H]2O[C@H](CO)[C@@H](O)[C@H](O)[C@H]2O)C2CCC3C(=O)OC(c4ccoc4)CC3(C)C21 (stereo not given in full),8.5% [at 33.1 µM] (inactive),–,–
CC(C)C1(O[C@@H]2O[C@H](CO)[C@@H](O)[C@H](O)[C@H]2O)CC=C(CO)CC1 (stereo not given in full),-16.8% [at 33.1 µM] (inactive),–,–
Cc1cc(C)cc(NC(=O)Cc2ccc(OC(C)(C)C(=O)O)cc2)c1,–,–,inactive
CC1CCCC2OC2C(=O)c2c(O)cc(O)cc2CC(=O)O1 (stereo not given),–,–,inactive
C[C@@H]1CC[C@]2(C(=O)O)CC[C@]3(C(=O)O)C(=CCC4[C@@]5(C)CC[C@H](O[C@@H]6O[C@@H](C)[C@H](O[C@@H]7O[C@H](CO)[C@@H](O)[C@H](O)[C@H]7O)[C@@H](O)[C@H]6O)C(C)(C)C5CC[C@]43C)C2[C@H]1C (stereo not given in full),14% [at 15.1 µM] (inactive),–,–
Cc1ncc([N+](=O)[O-])n1CC(O)CN1CCOCC1 (stereo not given),8.37% (inactive),–,–
Cc1cccc(-c2[nH]c(CNc3ccccc3F)nc2-c2ccc3ncnn3c2)n1,9.69% (inactive),–,–

SMILES,"activity change, negative = inhibition",Potency,outcome
C=CC1C(O[C@@H]2O[C@H](CO)[C@@H](O)[C@H](O)[C@H]2O)OC=C(C(=O)OC)C1CC(=O)O (stereo not given in full),30.6% [at 33.1 µM] (inactive),–,–
C=CCc1ccc(O[C@@H]2O[C@H](CO)[C@@H](O)[C@H](O)[C@H]2O)c(OC)c1,–,–,inactive [at 33.1 µM]
COC1=Cc2c(nc3n(c2=O)C(C)C(=O)NC3(O)C(C)C)OC=C1 (stereo not given),12.6% [at 33.1 µM] (inactive),–,–
CO/N=C(/C(=O)N[C@@H]1C(=O)N2C(C(=O)O)=C(CSC(=O)c3ccco3)CS[C@H]12)c1csc(N)n1,–,25.1 µM (active),–
C=C1[C@H]2CC[C@]3(O)[C@@](CC[C@@H]4[C@](C)(C(=O)O)CCC[C@]43C)(C2)[C@H]1OC(=O)/C(C)=C\C,10.1% [at 33.1 µM] (inactive),–,–
COc1cc(N2CCC(O)CC2)ccc1Nc1cc(Nc2ccccc2S(=O)(=O)C(C)C)c2cc[nH]c2n1,56.2% [at 33.1 µM] (inactive),–,–
C[C@H](NCc1ccc(OCc2ccccc2F)cc1)C(N)=O,–,–,inactive
Oc1ccc([C@H]2COc3cc(O)ccc3C2)cc1,6.33% (inactive),–,–
O=C(O[C@H]1[C@@H]2C=CO[C@@H](O[C@@H]3O[C@H](CO)[C@@H](O)[C@H](O)[C@H]3O)[C@@H]2[C@@]2(CO)O[C@@H]12)c1ccc(O)cc1,-12.7% [at 33.1 µM] (inactive),–,–
OC[C@H]1O[C@@H](Oc2ccc3c(c2)OC[C@H]2c4cc5c(cc4O[C@@H]32)OCO5)[C@H](O)[C@@H](O)[C@@H]1O,7.01% [at 33.1 µM] (inactive),–,–
C/C=C1/[C@H](O[C@@H]2O[C@H](CO)[C@@H](O)[C@H](O)[C@H]2O)OC=C(C(=O)OC)[C@H]1CC(=O)O[C@@H]1O[C@H](CO)[C@@H](O)[C@H](O)[C@H]1O,24% [at 15.1 µM] (inactive),–,–
O=C(O)c1n[nH]c2c1C[C@H]1C[C@@H]21,24.7% (inactive),–,–
C=C1C(=O)O[C@H]2[C@H]1[C@@H](OC(=O)C(C)CO)C[C@@]1(C)[C@H](O)CCC(=O)[C@H]21 (stereo not given in full),31.7% [at 33.1 µM] (inactive),–,–
CC12CCC3c4ccc(O)cc4CCC3C1CCC2OC1OC(C(=O)O)C(O)C(O)C1O (stereo not given),12.5% (inactive),–,–
CCOC(=O)[C@H]1O[C@@H]1C(=O)N[C@@H](CC(C)C)C(=O)NCCC(C)C,14.4% (inactive),–,–
C/C=C1\[C@H](O[C@@H]2O[C@H](CO)[C@@H](O)[C@H](O)[C@H]2O)OC=C(C(=O)OC)[C@H]1CC(=O)OC,15.7% [at 33.1 µM] (inactive),–,–
C=C1CCC2[C@@](C)(C=O)CCC[C@]2(C)[C@H]1CC/C(C)=C/CO (stereo not given in full),-5.18% (inactive),–,–
CC1(C)CCCC2(C)C(CO)C3CCC2C31 (stereo not given),12.6% (inactive),–,–
C=C1CC[C@@H]2[C@](C)(CC[C@H](O)[C@@]2(C)CCC=C(C)C)[C@@H]1Cc1c[nH]c2ccccc12,0.409% [at 33.1 µM] (inactive),–,–
COc1c(C)c(OCC=C(C)C)cc2c1C(=O)NC2=O,-22.7% (inactive),–,–
